The panel holds about 83,000 compounds, 20% with a hit somewhere; the sample as a whole holds those more often.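 Results are percent growth after 48 hours of single-concentration exposure. 100 means growth as in untreated cells, lower positive values show inhibition; negative values down to -100 show cell death.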 Activity calls are given as the source filed them.

In this test the test system is HCT-116 colon. Briefly: NCI-60 one-dose screen, 48 h (100 = growth as untreated, 0 = no growth, -100 = all killed). As to conditions: 10 µM unless noted. The method, then: Growth inhibition of the HCT-116 human tumor cell line is measured as a screen for anti-cancer activity. Cells are grown in 96 well plates and exposed to the test compound for 48 hours. Compounds are tested at a single concentration, which is 10^-5 M for most compounds. The reported endpoint is percent growth (GI% or GIPRCNT), where numbers from 0 - 100% represent growth inhibition, and numbers from -100% - 0 represent cell death. For example, a value of 40 represents 60% growth inhibition. A value of 0 means no net growth occurred over the course of the experiment. A value of -40 indicates 40% of cells at the beginning of the experiment died by the end of the experiment. A value of -100 means all cells are dead at the end of the experiment.
NCI-60 Human Tumor Cell Lines Screen was performed using the standard one-dose NCI protocol, which is described in more detail at https://dtp.cancer.gov/discovery_development/nci-60/default.htm.
Compounds with GIPRCNT values below 10 were considered active. Activity score was based on GIPRCNT using the following formula: […]
Score is 0 for GIPRCNT values of 100 or above, 50 for GIPRCNT values of 0, and 100 for GIPRCNT values of -100.
As to `Cc1cc(N2CCCCC2)nc(N(CCNc2ccnc3cc(Cl)ccc23)Cc2ccccn2)n1`, the growth is 16.2% (inactive).

As to `COc1ccc(C2CC(c3cnccn3)=NN2)cc1OC` (stereo not given), the growth was 85.7% (inactive).

For the molecule `COC(=O)/C(=C\c1ccc(OC)cc1)C(=O)N1c2ccccc2Sc2ccccc21`, the growth was 23.3% (inactive).

As for `O=C(NCc1cn(Cc2cccc(Oc3ccccc3)c2)nn1)c1cccnc1NCc1ccc(Cl)cc1`, the growth is 22.1% (inactive).

For `O=c1[nH]nc(-c2ccc(Cl)cc2)cc1Cc1ccccc1`, the growth is 93% (inactive).

As for `COc1ccc(/C(C)=N/NS(=O)(=O)c2ccc(C)cc2)cc1OC`, the growth is 95.1% (inactive).

With `C/C(=N\NC(N)=S)c1nc2ccc(Cl)cc2[nH]1`, the growth was 35.6% (inactive).

As for `COc1cc2oc(-c3cccc(C(=O)Nc4ccc(C)cc4)c3)cc(=O)c2c(OC)c1OC`, the growth is 19.6% (inactive).

`CCOC(=O)c1cnn2c(-c3ccc(Cl)cc3)nc(NCc3ccccc3)nc12`: the growth was -15.5% (active).

On to `O=C(NC(=S)Nc1ccc(-c2nc3ccccc3[nH]2)cc1)c1ccc2ccccc2c1`, for which the growth is 3.95% (active).

Turning to `N#C/C(=C\c1ccc(Br)cc1)n1nnc2ccccc21`, the growth was -44.2% (active).

For `O=C(O)c1ccc(CO)o1`, the growth was 103% (inactive).

As for `Cc1ccc(C)c2c1C(=O)OC2=O`, the growth is 96.4% (inactive).

Regarding `CSc1nc(N)c(CNC(C)c2ccccc2)c(=O)n1C` (stereo not given), the growth was 92.2% (inactive).

Turning to `CCOc1cc(N)ccc1C(=O)NCCCN(CC)CC`, the growth was 98% (inactive).

Take `COC(=O)[C@]12CC[C@@H](C)[C@H](C)[C@@H]1C1=CC[C@@H]3[C@@]4(C)C(C=O)=C[C@@](C)(CO)C4=CC[C@@]3(C)[C@]1(C)CC2`: the growth was 6.65% (active).

`CN1C(=O)CCC(N2C(=O)c3cccc(NCCOCCOCCNC(=O)c4cc5c(o4)C(=O)c4ccccc4C5=O)c3C2=O)C1=O` (stereo not given): the growth was -21.9% (active).

Turning to `COc1ccc(-c2cc(-c3ccc(Nc4nc(Nc5ccccc5)nc(Nc5ccc(Cl)cc5)n4)cc3)nc(N)c2C#N)cc1`, the growth was -88.5% (active).

`COc1cccc(-c2nc3sccn3c2-c2ccnc(NCCNS(=O)(=O)c3c(Cl)cccc3Cl)c2)c1`: the growth was 48.8% (inactive).

Take `CCc1c(C(=O)N[C@@H]2c3cc(Cl)ccc3CC[C@@H]2O)[nH]c(C)c1C(C)=O`: the growth was 51% (inactive).

As to `CC(=O)Nc1ccc(-c2cc3c(NCc4ccc(F)cc4)ncnc3s2)cc1`, the growth was 80.7% (inactive).

As to `Nc1c(C(=O)c2ccc(Cl)s2)sc2nc3c(cc12)CCCC3`, the growth is 105% (inactive).

For the molecule `COC(=O)CNC(=O)C(=O)c1c(O)c(O)c(C(C)C)c2cc(C)c(-c3c(C)cc4c(C(C)C)c(O)c(O)c(C(=O)C(=O)NCC(=O)OC)c4c3O)c(O)c12`, the growth is 11% (inactive).

On to `C[C@@H](C[C@H](CCOCc1cccnc1)c1ccccc1)c1cc2ccccc2o1`, for which the growth is 75.6% (inactive).

For `Cc1cc(=O)[nH]c(N/N=C/c2cc(Br)ccc2O)n1`, the growth is 5.04% (active).

`CN1CCN(C(=O)[C@@]2(C)CC[C@]3(C)CC[C@]4(C)C(=CC[C@@H]5[C@@]6(C)C/C(=C/c7ccncc7)C(=O)C(C)(C)[C@@H]6CC[C@]54C)[C@@H]3C2)CC1`: the growth is 12% (inactive).

With `CC(=O)c1cc2c(o1)C(=O)c1ccccc1C2=O`, the growth was -83.6% (active).

On to `CCNCCNc1cc(-c2ccc(C(=O)OC)cc2)c(C#N)c2nc3ccccc3n12`, for which the growth is -19.5% (active).

On to `C=C(C)[C@@H]1CC[C@]2(CN)CC[C@]3(C)[C@H](CC[C@@H]4[C@@]5(C)CCC(N)[C@@](C)(CO)[C@@H]5CC[C@]43C)[C@@H]12` (stereo not given in full), for which the growth was -85.5% (active).

On to `COc1cc(NC(=O)c2cc(O)c(CC=C(C)C)c(O)c2)cc2c1O[C@]1(C)CC[C@@H](O)C(C)(C)[C@H]1C2`, for which the growth was 23.8% (inactive).

`OC(CBr)c1ccnc2ccccc12` (stereo not given): the growth is 90.7% (inactive).

`COc1ccc(OC)c(C(=O)Nc2cccc(-c3cc(=O)c4ccccc4o3)c2)c1`: the growth is 88% (inactive).

On to `O=C1C=CC(=Nc2cc(Br)c(O)c(Br)c2)C=C1`, for which the growth is 43.5% (inactive).

On to `O=S(=O)(NCCNc1cc(-c2c(-c3cccc(O)c3)nc3sccn23)ccn1)c1ccc(Cl)cc1`, for which the growth was 57.4% (inactive).

Turning to `Nc1c(-c2nc3ccc(Br)cc3c(=O)[nH]2)nnn1-c1ccccc1`, the growth was 48.2% (inactive).

On to `Nc1c(-c2nc3ccccc3c(=O)[nH]2)nnn1-c1ccc(Cl)cc1`, for which the growth was 78.8% (inactive).

In the case of `O=C(NCOC(O)C(Cl)(Cl)Cl)NCOC(O)C(Cl)(Cl)Cl` (stereo not given), the growth was 99.9% (inactive).

With `NC(=O)CC1(O)C=C(Br)C(=O)C(Br)=C1`, the growth is -61.9% (active).

For `COc1cc2ccccc2cc1C(=O)NC(=S)Nc1ccc(-c2nc3ccccc3[nH]2)cc1`, the growth is 82% (inactive).

Turning to `C=C1C(=O)O[C@H]2[C@H]1CC/C(COC(=O)/C=C\C(=O)NCc1ccc(Cn3c(=O)sn(CCCI)c3=O)cc1)=C\CC[C@@]1(C)O[C@@H]21`, the growth is -48.8% (active).

Values taken from PubChem BioAssay (NCI).
